± gives the standard deviation of the averaged measurements.
Tests used:
DLD1 [1] = experiment: cell viability (CellTiter-Glo) relative to plate median (fraction of plate median); higher = more viable cells; conditions: 5 µM; treatment time 24 h; reporter: 7TFP
How it was run: (§1)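 Colorectal cancer cell lines stably carrying lentiviral TCF/Wnt firefly luciferase reporters (7TFP or TCF4/Wnt) were plated in 384-well plates and, 24 h later, given library compounds at a final 5 µM for 24 h. Firefly luciferase or CellTiterGlo luminescence was read on parallel plates with a Tecan F500 reader. Each well's signal was normalised to the plate median in webcellHTS2 (additive, without log transformation). Values are the mean of two independent replicates.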

HCT116 = experiment: as above; conditions: 5 µM; treatment time 24 h; reporter: TCF4/Wnt
How it was run: as §1

SW480 [2] = experiment: as above; conditions: 5 µM; treatment time 24 h; reporter: 7TFP
How it was run: as §1

DLD1 [3] = experiment: TCF/Wnt firefly luciferase reporter signal relative to plate median (fraction of plate median); higher = higher Wnt reporter signal; conditions: 5 µM; treatment time 24 h; reporter: 7TFP
How it was run: as §1

SW480 [4] = experiment: as above; conditions: 5 µM; treatment time 24 h; reporter: 7TFP
How it was run: as §1

Compound | cell viability (DLD1 [1]) | cell viability (HCT116) | cell viability (SW480 [2]) | TCF/Wnt firefly luciferase reporter signal (DLD1 [3]) | TCF/Wnt firefly luciferase reporter signal (SW480 [4])
COc1ccccc1OCC(O)CO (stereo not given) | 0.953 ± 0.015 | 1.08 ± 0.05 | 1.03 ± 0.052 | 1.09 ± 0.028 | 1.01 ± 0.095
COc1c2ccoc2c(OC)c2oc(=O)ccc12 | 0.95 ± 0.0099 | 0.966 ± 0.16 | 1.07 ± 0.028 | 0.982 ± 0.11 | 0.927 ± 0.017
Cc1ccc(C(=O)c2ccc(CC(=O)O)n2C)cc1 | 0.981 ± 0.098 | 1.01 ± 0.023 | 1 ± 0.053 | 1.07 ± 0.05 | 1.06 ± 0.064
O=c1[nH]cnc2c1ncn2[C@@H]1O[C@H](CO)[C@@H](O)[C@H]1O | 1.09 ± 0.085 | 1.05 | 0.976 ± 0.028 | 0.975 ± 0.093 | 0.969 ± 0.1
CC[C@H](c1ccc(O)cc1)[C@@H](CC)c1ccc(O)cc1 | 1.05 ± 0.028 | 1.12 ± 0.078 | 1.04 ± 0.057 | 1.125 ± 0.0071 | 1.09 ± 0.092
COc1ccc2c(c1)O[C@H]1c3ccc(OC)cc3OC[C@@H]21 | 0.969 ± 0.044 | 0.906 ± 0.12 | 0.979 ± 0.044 | 0.792 ± 0.025 | 0.969 ± 0.086
CCOc1ccc2ccccc2c1C(=O)N[C@@H]1C(=O)N2[C@@H]1SC(C)(C)[C@@H]2C(=O)O | 0.991 ± 0.07 | 1.035 ± 0.0071 | 1.06 ± 0.071 | 1.1 ± 0.26 | 1.12 ± 0.057
Cn1cnc([N+](=O)[O-])c1Sc1ncnc2[nH]cnc12 | 0.95 ± 0.018 | 1.02 ± 0.054 | 1.13 ± 0.057 | 1.03 ± 0.078 | 0.965 ± 0.034
O=C(/C=C(\O)c1ccccc1)c1ccccc1O [2',beta-DIHYDROXYCHALCONE] | 1.07 ± 0.16 | 1.17 ± 0.16 | 1.08 ± 0.014 | 1.01 ± 0.17 | 1.1 ± 0.021
CC(=O)O[C@H]1CC[C@]2(C)C3=CC(=O)[C@@]4(C)C(C[C@@H]5OC6(OCC(C)CC6Br)[C@@H](C)[C@@H]54)C3CC[C@H]2C1 (stereo partly drawn) [3beta-ACETOXY-23-BROMO-ISOALLOSPIROST-9 (11)-ENE-12-ONE] | 1.04 ± 0.042 | 1.11 ± 0.092 | 1.03 ± 0.05 | 1.12 ± 0.099 | 1.1 ± 0.035
C[n+]1cccc(C(=O)[O-])c1 | 1.03 ± 0.021 | 0.938 ± 0.0085 | 1.01 ± 0.018 | 1.15 ± 0.071 | 1.11 ± 0.092
COc1cc2nc(N3CCN(C(=O)C4CCCO4)CC3)nc(N)c2cc1OC (stereo not given) | 1.05 ± 0.05 | 0.991 ± 0.11 | 1.03 ± 0.05 | 1.14 ± 0.13 | 1 ± 0.039
Cn1c(=O)c2nc(C3CCCC3)[nH]c2n(C)c1=O | 1.07 ± 0.064 | 1.05 ± 0.1 | 1.02 ± 0.047 | 1.01 ± 0.17 | 0.968 ± 0.039
O=C(O)CCNC(=O)c1ccccc1 | 1.04 ± 0.035 | 1.035 ± 0.0071 | 1 ± 0.026 | 0.972 ± 0.0099 | 1.005 ± 0.0071

— the supplement of paper PMC6522484
